Results on 19 compounds are retold here after PubChem BioAssay.

The nature of test [1]: circadian clock period modulators, cell-based, LOPAC library, luminescence reporter (AID 2774).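 Further: values are relative to mean of DMSO wells on each plate.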 The settings on record: circadian reporter cells, at 7 µM, actives lie on both sides.
The subject of test [2] is Hepatitis C virus NS3 helicase. In words: HCV NS3 helicase inhibitors, primary screen, biochemical, fluorescence polarization, LOPAC1280 library (AID 687035; in the data active means inhibition above about 37%). The settings on record: Purified HCV NS3 helicase, Cy5-dT15 ssDNA binding fluorescence polarization; stronger effect = higher value; concentration not given here. For orientation: Polarisation of emitted light reports the rotation of a fluorescent probe.

Test [3] is described as follows: Cy5 fluorescence quenching or enhancement artefacts, artefact control for HCV NS3 helicase inhibitor project, biochemical, LOPAC1280 (AID 687037). The settings on record: Cy5-DNA-NS3h complex fluorescence interference counterscreen. For orientation: A counterscreen serves to expose hits that act by an unwanted route or on another target.
Test [4] can be described thus: sensitizers of A549 cells to miR-34 induction, primary screen, imaging, A549 dox-inducible miR-34, nuclei and caspase counts (AID 1347080;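 active means compounds whose cell count with miR-34 switched on is under 0.7 times the count with it off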). The settings on record: A549 miR-34 inducible, Hoechst nuclei count, 48 h.
The nature of test [5]: phospholipid biosynthesis inhibitors in animal cells, primary screen, cell-based, LOPAC library, screen 4 (AID 1347384). The settings on record: phospholipid biosynthesis inhibition screen, at 10 µM.
Test [6] has as its target NAD(+) hydrolase SARM1 (Homo sapiens) (UniProt Q6SZW1). As to the kind of experiment: SARM1 TIR NADase inhibitors, cell lysate, NAD-Glo luminescence (AID 1508614;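 active means compound whose remaining NAD level is above about 45 nM, limit read from the data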). The settings on record: SAM-TIR HEK293T lysate NADase, at 1 µM, stronger effect = higher value.
Test [7] in a line: viability rescue of complex I mutant cybrids, primary screen, cell-based, galactose medium, ATP luminescence (AID 1645843;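 active means z-score of at least 1.8 in each of two replicates, scored against plate mean and spread of sample wells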;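 further: positive z means more ATP and so rescue of galactose-driven cybrid death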). The settings on record: complex I mutant cybrid cells, 72 h, stronger effect = higher value.
For test [8], the target named is ATP-dependent translocase ABCB1 (Homo sapiens) (UniProt P08183). In words: MDR1 (ABCB1) efflux transporter inhibition, cell-based (AID 377; in the data active means fluorescence slope change above about 50%). The settings on record: MDR1-expressing cells, fluorescent substrate accumulation slope; stronger effect = higher value; concentration not given here.
Sequence of ATP-dependent translocase ABCB1 (Homo sapiens) (P08183 whole entry, looked up): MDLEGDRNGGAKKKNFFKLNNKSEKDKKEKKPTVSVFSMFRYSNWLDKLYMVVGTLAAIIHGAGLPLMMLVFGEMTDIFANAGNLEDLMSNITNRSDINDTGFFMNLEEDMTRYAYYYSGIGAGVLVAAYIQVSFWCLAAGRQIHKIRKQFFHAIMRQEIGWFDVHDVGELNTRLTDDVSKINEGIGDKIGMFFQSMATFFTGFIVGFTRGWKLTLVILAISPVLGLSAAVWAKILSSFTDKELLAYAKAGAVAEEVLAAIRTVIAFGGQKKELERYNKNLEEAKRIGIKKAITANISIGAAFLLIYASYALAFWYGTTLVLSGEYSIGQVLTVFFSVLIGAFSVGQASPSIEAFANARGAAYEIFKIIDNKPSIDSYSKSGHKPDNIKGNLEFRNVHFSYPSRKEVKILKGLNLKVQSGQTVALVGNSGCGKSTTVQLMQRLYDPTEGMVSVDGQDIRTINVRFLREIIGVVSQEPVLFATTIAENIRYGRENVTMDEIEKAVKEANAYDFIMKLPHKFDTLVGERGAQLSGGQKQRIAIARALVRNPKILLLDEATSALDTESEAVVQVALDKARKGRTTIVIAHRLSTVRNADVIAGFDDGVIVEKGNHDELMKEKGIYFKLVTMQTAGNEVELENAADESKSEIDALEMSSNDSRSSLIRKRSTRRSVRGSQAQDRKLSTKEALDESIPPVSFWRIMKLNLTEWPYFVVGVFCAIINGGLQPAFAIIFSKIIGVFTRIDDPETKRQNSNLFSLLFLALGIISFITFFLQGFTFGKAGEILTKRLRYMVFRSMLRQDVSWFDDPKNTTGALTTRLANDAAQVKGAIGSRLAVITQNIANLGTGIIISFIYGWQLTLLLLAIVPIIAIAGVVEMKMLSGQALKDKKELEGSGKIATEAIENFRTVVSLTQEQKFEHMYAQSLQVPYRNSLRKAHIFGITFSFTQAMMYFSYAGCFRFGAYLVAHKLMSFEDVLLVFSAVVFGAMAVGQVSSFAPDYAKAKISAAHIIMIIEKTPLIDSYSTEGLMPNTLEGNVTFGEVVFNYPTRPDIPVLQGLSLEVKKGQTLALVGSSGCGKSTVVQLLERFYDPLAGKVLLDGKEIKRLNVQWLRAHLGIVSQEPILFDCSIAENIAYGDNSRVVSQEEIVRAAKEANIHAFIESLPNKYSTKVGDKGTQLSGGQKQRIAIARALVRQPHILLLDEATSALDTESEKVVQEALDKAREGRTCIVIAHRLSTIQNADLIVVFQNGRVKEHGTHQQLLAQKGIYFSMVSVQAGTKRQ
Where [9] appears, read: stronger effect = lower value, cell number ratio, induced over uninduced.
Setting [10] is: measured here: relative caspase fold change +Dox/-Dox.
The mark [11] stands for this setting: measured here: total cells with miR-34 induction, stronger effect = lower value.
[12] abbreviates: measured here: total cells without miR-34 induction.

Records with an inconclusive call do not appear. Active and inactive are the calls of the source. Unless noted, how the calls were made is not given here.

In general, inhibition refers to the drop in the measured response relative to a control, in per cent.

Sequence of NAD(+) hydrolase SARM1 (Homo sapiens) (Q6SZW1 whole entry, looked up): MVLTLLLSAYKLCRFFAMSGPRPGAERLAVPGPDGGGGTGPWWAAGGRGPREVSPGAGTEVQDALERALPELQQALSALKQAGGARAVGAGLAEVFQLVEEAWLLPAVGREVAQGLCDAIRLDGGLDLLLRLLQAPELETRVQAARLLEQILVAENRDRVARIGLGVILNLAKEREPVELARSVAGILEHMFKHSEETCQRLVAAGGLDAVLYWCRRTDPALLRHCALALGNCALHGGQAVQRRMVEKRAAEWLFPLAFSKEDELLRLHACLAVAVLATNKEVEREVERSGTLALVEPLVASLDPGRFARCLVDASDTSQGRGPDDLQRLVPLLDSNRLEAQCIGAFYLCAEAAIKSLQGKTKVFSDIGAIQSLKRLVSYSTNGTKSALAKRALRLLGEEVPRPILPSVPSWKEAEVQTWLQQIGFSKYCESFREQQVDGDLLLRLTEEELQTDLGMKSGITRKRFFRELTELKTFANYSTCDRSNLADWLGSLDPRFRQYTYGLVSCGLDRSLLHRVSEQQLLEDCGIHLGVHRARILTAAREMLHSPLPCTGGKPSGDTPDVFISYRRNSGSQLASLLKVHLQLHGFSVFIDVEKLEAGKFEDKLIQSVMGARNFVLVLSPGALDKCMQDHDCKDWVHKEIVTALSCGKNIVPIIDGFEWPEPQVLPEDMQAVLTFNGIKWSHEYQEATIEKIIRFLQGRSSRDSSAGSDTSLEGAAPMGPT

Consider `C[C@@H](NCCc1ccc(O)cc1)[C@@H](O)c1ccc(O)cc1`, for which the period change in test [1] was 0.07 h (inactive). The inhibition in test [2] is 0% (inactive). Further, the fluorescence ratio (interference) in test [3] is 0.9 (inactive). In addition, the fold change in test [4] (setting [9]) was 0.982 (inactive); in test [4] (setting [10]) it was 1.22. Further, the cell count was found to be 10600 in test [4] (setting [11]) and 10800 in test [4] (setting [12]). Besides, the call in test [5] was inactive. For the same compound, the remaining NAD in test [6] was 10 nM (inactive). For the same compound, in test [7], the z-score is 0.51 (inactive).
Regarding `CC[C@H]1OC(=O)[C@H](C)[C@@H](O[C@H]2C[C@@](C)(OC)[C@@H](O)[C@H](C)O2)[C@H](C)[C@@H](O[C@@H]2O[C@H](C)C[C@H](NC)[C@H]2O)[C@](C)(O)C[C@@H](C)CN(C)[C@H](C)[C@@H](O)[C@]1(C)O`, the fold change in test [4] (setting [9]) was 1.02 (inactive); in test [4] (setting [10]) it was 1.41. Moreover, the results for the cell count in test [4] (setting [11]) and in test [4] (setting [12]) were 10700 and 10400, respectively. In addition, in test [5], the outcome was inactive. Also, the z-score in test [7] was 0.37 (inactive).
Consider `NCC1OC(O[C@@H]2[C@H](O)C(OC3C(O)C(N)CC(N)C3OC3OC(CO)C(O)C(O)C3N)O[C@@H]2CO)C(N)C(O)C1O` (stereo partly specified), for which the fluorescence slope change in test [8] was 14.4% (inactive). Further, in test [1], the period change was 0.005 h (inactive). Besides, the inhibition in test [2] is 0% (inactive). Also, the fluorescence ratio (interference) in test [3] is 1 (inactive). The fold change in test [4] (setting [9]) is 0.998 (inactive); in test [4] (setting [10]), 1.38. For the same compound, the values for the cell count in test [4] (setting [11]) and in test [4] (setting [12]) were 9490 and 9510, respectively. In addition, in test [5], the compound was classed as inactive. In addition, the z-score in test [7] was 0.61 (inactive).
Take `Nc1ccn(C2O[C@H](CO)[C@@H](O)C2(F)F)c(=O)n1` (stereo partly specified): the values for the fold change in test [4] (setting [9]) and in test [4] (setting [10]) were 1.18 (inactive) and 1.01, respectively. Besides, the results for the cell count in test [4] (setting [11]) and in test [4] (setting [12]) were 1960 and 1660, respectively. In test [5], the outcome was inactive. Also, the z-score in test [7] was -1.32 (inactive).
In the case of `CS(=O)(=O)c1ccc(-n2nc(C(F)(F)F)cc2-c2ccc(F)cc2)cc1`, the results for the fold change in test [4] (setting [9]) and in test [4] (setting [10]) were 1.12 (inactive) and 0.872, respectively. Besides, the cell count in test [4] (setting [11]) turned out to be 9270; in test [4] (setting [12]) it was 8270. The compound was called inactive in test [5]. Besides, the z-score in test [7] is 0.62 (inactive).
Consider `COc1cc(C(O)C(=O)O)ccc1O` (stereo unspecified), for which the period change in test [1] is 0.03 h (inactive). Besides, in test [2], the inhibition is -2% (inactive). Further, the fluorescence ratio (interference) in test [3] was 1 (inactive). Also, the fold change in test [4] (setting [9]) is 0.986 (inactive); in test [4] (setting [10]), 1.43. For the same compound, the figures for the cell count in test [4] (setting [11]) and in test [4] (setting [12]) were 10600 and 10700, respectively. In addition, in test [5], the compound was called inactive. Further, the z-score in test [7] is -0.02 (inactive).
Take `S=C(Nc1ccccc1)Nc1nccs1`: the fluorescence slope change in test [8] is 65.3% (active). Moreover, the period change in test [1] was 0.02 h (inactive). Also, in test [2], the inhibition was -3% (inactive). Moreover, in test [3], the fluorescence ratio (interference) was 1 (inactive). For the same compound, the fold change in test [4] (setting [9]) is 1.08 (inactive); in test [4] (setting [10]), 0.629. The cell count in test [4] (setting [11]) was determined as 6230; in test [4] (setting [12]) it was 5760. Besides, the outcome in test [5] was inactive. Moreover, the z-score in test [7] is -1.19 (inactive).
As to `CNc1cc(NS(=O)(=O)c2ccc(N)cc2)nc(NC)n1`, the period change in test [1] was -0.065 h (inactive). The inhibition in test [2] was -3% (inactive). For the same compound, the fluorescence ratio (interference) in test [3] was 1 (inactive). The fold change in test [4] (setting [9]) was 1.09 (inactive); in test [4] (setting [10]), 0.965. Further, the values for the cell count in test [4] (setting [11]) and in test [4] (setting [12]) were 9150 and 8390, respectively. Besides, the compound was called inactive in test [5]. Besides, the z-score in test [7] is 0.695 (inactive).
As to `OC[C@H]1NC[C@@H](O)[C@@H]1O`, in test [1], the period change was -0.11 h (inactive). In addition, in test [2], the inhibition was -3% (inactive). In addition, the fluorescence ratio (interference) in test [3] was 1 (inactive). For the same compound, the fold change in test [4] (setting [9]) is 0.888 (inactive); in test [4] (setting [10]) it was 1.22. Besides, the cell count worked out at 8680 in test [4] (setting [11]) and 9770 in test [4] (setting [12]). Moreover, the outcome in test [5] was inactive. Besides, the z-score in test [7] was 0.015 (inactive).
As to `COc1ccc(C(=O)/C(Cc2cc(OC)c(OC)c(OC)c2)=C(\C(=O)O)c2ccc3c(c2)OCO3)cc1`, the figures for the fold change in test [4] (setting [9]) and in test [4] (setting [10]) were 1.31 (inactive) and 1.24, respectively. For the same compound, the figures for the cell count in test [4] (setting [11]) and in test [4] (setting [12]) were 3900 and 2980, respectively. Besides, the result in test [5] was inactive. In addition, the z-score in test [7] was -1.33 (inactive).
On to `N[C@@H](CCC(=O)N[C@H](CSN=O)C(=O)NCC(=O)O)C(=O)O`, for which, in test [1], the period change is 0.1 h (inactive). In addition, the inhibition in test [2] was -3% (inactive). For the same compound, the fluorescence ratio (interference) in test [3] was 1 (inactive). Also, the fold change in test [4] (setting [9]) was 1.04 (inactive); in test [4] (setting [10]) it was 1.18. Moreover, the results for the cell count in test [4] (setting [11]) and in test [4] (setting [12]) were 10800 and 10400, respectively. Besides, the compound was called inactive in test [5]. Moreover, the z-score in test [7] was 0.335 (inactive).
On to `NC(=O)C1=CN(C2OC(COP(=O)(O)OP(=O)(O)OC[C@H]3O[C@@H](n4cnc5c(N)ncnc54)C(OP(=O)(O)O)[C@H]3O)C(O)C2O)C=CC1` (stereo partly specified), for which, in test [1], the period change is -0.03 h (inactive). The inhibition in test [2] was -4% (inactive). For the same compound, the fluorescence ratio (interference) in test [3] is 1 (inactive). The fold change in test [4] (setting [9]) was 1.07 (inactive); in test [4] (setting [10]) it was 1.18. The figures for the cell count in test [4] (setting [11]) and in test [4] (setting [12]) were 9810 and 9130, respectively. In addition, the result in test [5] was inactive. The z-score in test [7] is 1.12 (inactive).
As to `O=C(O)/C(=C/c1c(C(=O)O)[nH]c2cc(Cl)cc(Cl)c12)c1ccccc1`, the period change in test [1] is 0.21 h (inactive). The inhibition in test [2] is 0% (inactive). Also, in test [3], the fluorescence ratio (interference) is 1 (inactive). Further, the fold change in test [4] (setting [9]) was 1.07 (inactive); in test [4] (setting [10]), 0.725. Also, the cell count turned out to be 9940 in test [4] (setting [11]) and 9320 in test [4] (setting [12]). Besides, the compound was classed as inactive in test [5]. In test [7], the z-score is 1.03 (inactive).
For the compound `OC[C@H]1O[C@@H](n2cnc3c(NC4CCCC4)ncnc32)C(O)[C@H]1O` (stereo partly specified), the period change in test [1] was -0.095 h (inactive). For the same compound, the inhibition in test [2] was -5% (inactive). Besides, the fluorescence ratio (interference) in test [3] was 1 (inactive). Besides, the fold change in test [4] (setting [9]) is 0.956 (inactive); in test [4] (setting [10]) it was 1.31. Further, the cell count in test [4] (setting [11]) stood at 9220; in test [4] (setting [12]) it was 9650. Besides, in test [5], the result was inactive. In test [7], the z-score is 1.05 (inactive).
`CC(C)(NS(=O)(=O)c1ccc(Oc2ccc(F)cc2)cc1)C(=O)NO`: the fold change is 1.15 (inactive) in test [4] (setting [9]) and 0.625 in test [4] (setting [10]). The cell count is 7840 in test [4] (setting [11]) and 6810 in test [4] (setting [12]). Moreover, the result in test [5] was inactive. Besides, the z-score in test [7] is -1.27 (inactive).
In the case of `O=C(O)C1CN(CCCP(=O)(O)O)CCN1` (stereo unspecified), the period change in test [1] is 0.255 h (inactive). The inhibition in test [2] is 1% (inactive). Also, in test [3], the fluorescence ratio (interference) was 1 (inactive). Further, the fold change in test [4] (setting [9]) is 0.99 (inactive); in test [4] (setting [10]), 1.52. The cell count came to 10000 in test [4] (setting [11]) and 10100 in test [4] (setting [12]). Also, the compound was classed as inactive in test [5]. Moreover, in test [7], the z-score is 0.45 (inactive).
Take `O=C(Nc1ccc2[nH]ncc2c1)C1CCC1`: the figures for the fold change in test [4] (setting [9]) and in test [4] (setting [10]) were 1.01 (inactive) and 1.17, respectively. Further, the cell count in test [4] (setting [11]) turned out to be 9900; in test [4] (setting [12]), 9790. In addition, in test [5], the result was inactive. Moreover, the z-score in test [7] is 0.43 (inactive).
For `COc1cc(C(O)CO)ccc1OS(=O)(=O)O` (stereo unspecified), in test [1], the period change is -0.25 h (inactive). Besides, the inhibition in test [2] was -2% (inactive). Moreover, the fluorescence ratio (interference) in test [3] was 1 (inactive). For the same compound, the fold change in test [4] (setting [9]) was 1.02 (inactive); in test [4] (setting [10]), 1.08. In addition, the cell count in test [4] (setting [11]) is 10400; in test [4] (setting [12]) it was 10200. Besides, the compound was called inactive in test [5]. Further, in test [7], the z-score is 0.025 (inactive).
As for `CCC(=O)N1CCN(C(=O)c2ccccc2)CC1`, the period change in test [1] was -0.115 h (inactive). For the same compound, the inhibition in test [2] was -1% (inactive). Also, in test [3], the fluorescence ratio (interference) was 1.1 (inactive). Besides, the fold change in test [4] (setting [9]) is 0.906 (inactive); in test [4] (setting [10]), 1.03. The cell count in test [4] (setting [11]) stood at 9050; in test [4] (setting [12]), 9990. For the same compound, the outcome in test [5] was inactive. Further, in test [7], the z-score is 0.245 (inactive).
